We go through ten molecules from PubChem BioAssay (NCI).

About 83,000 compounds went through this panel and 20% of them were active in at least one assay; those are over-represented in the sample as a whole.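 Testing used 96-well plates and a 48-hour single-concentration exposure. Example: -40 means 40% of the starting cells died.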 Values without a mark were called inactive. Active and inactive are the calls of the source. How the source made its calls: active means growth percent below 10; inactive means the rest.

In the assay the test system is MDA-MB-468 breast. The assay is described as follows: NCI-60 one-dose screen, 48 h (100 = growth as untreated, 0 = no growth, -100 = all killed). The note with it: 10 µM unless noted.
Turning to `Cc1cc(Cl)nc(Nc2ccccc2)n1`, the growth was 105%. Turning to `COc1ccc(-c2cc(-c3cc(OC)c(OC)c(OC)c3)c(C#N)c(=O)n2CCCCC(=O)NO)cc1`, the growth is 72.3%. For the molecule `COc1ccc(-c2cc(-c3cn(-c4cccc(Cl)c4)nc3-c3ccc(OC)cc3)on2)cc1`, the growth is 88.9%. Take `CCOC(=O)c1nc(Nc2cc(C)[nH]n2)c2ccccc2n1`: the growth is 54.9%.

As to `Cc1cn(-c2cc(NC(=O)c3cncc(C#Cc4cnc5ccc(O[C@H]6CCOC6)nn45)c3)cc(C(F)(F)F)c2)cn1`, the growth is 145%. As for `Cc1cc2nc(NC(=O)CN3CCN(CCN4C(=O)c5cccc6cccc(c56)C4=O)CC3)sc2cc1C`, the growth was 86.3%.

Turning to `O=C(Oc1ccc[nH]c1=O)c1cc([N+](=O)[O-])cc([N+](=O)[O-])c1`, the growth was 119%. In the case of `O=C1C2=C(CCN(Cc3ccccc3)C2)N2CCN=C2N1Cc1ccc(C(F)(F)F)cc1`, the growth was 8.96% (active). On to `O=c1oc2ccc(Cl)cc2c(=O)n1-c1ccc(Cl)cc1F`, for which the growth is 2.01% (active). On to `OCCCc1n(Cc2ccc3ccccc3c2)c2ccccc2[n+]1Cc1ccc2ccccc2c1`, for which the growth was -27.7% (active).
